{"source": "PubChem BioAssay AID2685", "about": "(National Center for Advancing Translational Sciences (NCATS), 2010)", "note": "In all, about 320,000 compounds went through this assay and about 2,100 (0.66%) were called active. About 53% were inconclusive and are not listed. Calls follow the shape of the dose curve; as a rule, active = well fitted inhibition curve with a large enough effect in the signal ratio, with a control signal flat (not every such curve was filed as active); inconclusive = small, poorly fitted or top-dose-only effect, or effect the other way, or a change in a side signal; inactive = flat fitted curve, though single readings scatter; the % refers to the signal ratio. For the sample, actives were picked, then their nearest neighbours and some compounds at random. Potency is read from the fitted curve at half-maximal effect.", "data": [{"experiment": "qHTS Assay for Lipid Storage Modulators in Drosophila S3 Cells;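 as to cell number change: cells counted by Cell Tracker Red CMTPX staining in the red channel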; as to lipid storage change, negative = inhibition: % is scaled to controls: 0 for no effect and ±100 for the full control effect", "settings": "BODIPY lipid droplet fluorescence, 18-24 h, cells fed with added oleic acid; cell number change: measured here: cell count max response; series mostly up to 46.1 µM; lipid storage change, negative = inhibition: at the top concentration", "summary_of_the_method": "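Drosophila S3 cells got compounds at several concentrations plus oleic acid (400 uM solution). Laser-scanning cytometry with 488 nm excitation read lipid droplets at 500-530 nm and cells at 575-640 nm. Percent activity was relative to 20 uM Triacsin C.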", "units": {"cell number change": "%"}, "values": [{"smiles": "CCCCC(C)(O)C/C=C/[C@H]1[C@H](O)CC(=O)[C@@H]1CCCCCCC(=O)OC", "note": "(stereo not given in full)", "Potency": "23.1 µM (active)", "cell number change": -1.2}, {"smiles": "Cc1ccc(S(=O)(=O)Nc2ccc3nc(C)sc3c2)cc1", "lipid storage change, negative = inhibition": "-16% (inactive)", "cell number change": -22.9}, {"smiles": "O=C(Nc1cc(S(=O)(=O)N2CCOCC2)ccc1O)c1ccco1", "lipid storage change, negative = inhibition": "-7.19% (inactive)", "cell number change": -13.8}, {"smiles": "COc1ccc(-n2c(=O)c3ccccc3n(CC(=O)NC3CCCCC3)c2=O)c(OC)c1", "lipid storage change, negative = inhibition": "21.5% (inactive)"}, {"smiles": "COc1cccc(NC(=O)c2sc3nc4n(c(=O)c3c2C)CCC4)c1", "Potency": "4.11 µM (active)", "cell number change": -27.4}, {"smiles": "CCCCn1c(N)c(N(CC)C(=O)c2ccccc2C(F)(F)F)c(=O)[nH]c1=O", "lipid storage change, negative = inhibition": "85.7% (inactive)", "cell number change": -2.38}, {"smiles": "O=C(O)CSc1cccc2cccnc12", "cell number change": 8.53, "lipid storage change, negative = inhibition": "8.73% [at 9.22 µM] (inactive)"}, {"smiles": "Nc1nnnn1CC(=O)OCc1cccc(Br)c1", "Potency": "2.06 µM (active)", "cell number change": 4.89}, {"smiles": "O=C(CC(=O)N/N=C/c1ccccc1)NCc1ccccc1", "lipid storage change, negative = inhibition": "10.4% (inactive)", "cell number change": 2.89}, {"smiles": "CC(C)c1cc(C(=O)N2CCCC(C(=O)c3ccc4ccccc4c3)C2)on1", "note": "(stereo not given)", "outcome": "inactive"}, {"smiles": "O=C(c1cc(COc2ccc(F)cc2Cl)on1)N1CCCC(OCc2cccnc2)C1", "note": "(stereo not given)", "outcome": "inactive", "cell number change": -4.29}, {"smiles": "COc1ccc(CN(CC(=O)NC2CCCC2)C(=O)CCC(=O)Nc2nc(C)cs2)cc1", "Potency": "4.61 µM (active)", "cell number change": 2.99}, {"smiles": "CC(=O)Nc1ccc(S(=O)(=O)NCCC(=O)NCCCc2ccccc2)cc1", "Potency": "1.64 µM (active)", "cell number change": 6.57}, {"smiles": "COc1ccccc1NC(=O)c1ccc(NC(=O)CSc2ncn[nH]2)cc1", "lipid storage change, negative = inhibition": "-6.68% (inactive)", "cell number change": -3.32}, {"smiles": "CC(C)CNC(=O)C(=O)Nc1cc2c3c(c1)CCC(=O)N3CCC2", "outcome": "inactive"}, {"smiles": "O=C1NCCN1C(=O)c1cccc(Cl)c1", "lipid storage change, negative = inhibition": "-0.38% (inactive)", "cell number change": 4.49}, {"smiles": "O=C1CCCN1CCCNS(=O)(=O)c1ccc(F)c(F)c1", "lipid storage change, negative = inhibition": "-21.9% (inactive)", "cell number change": 3.84}, {"smiles": "CCOc1ccc(-n2cc(-c3ccccc3)c3c(SC(C)C(=O)OC)ncnc32)cc1", "note": "(stereo not given)", "lipid storage change, negative = inhibition": "-15.9% (inactive)", "cell number change": -20.7}, {"smiles": "CC(=O)N1CCN(c2ccccc2NC(=O)COc2cc(C)cc(C)c2)CC1", "lipid storage change, negative = inhibition": "-100% (inactive)", "cell number change": 13.5}, {"smiles": "Cc1ccc(NS(=O)(=O)c2cccc(C(=O)NCC(c3ccco3)N3CCCC3)c2)cc1", "note": "(stereo not given)", "lipid storage change, negative = inhibition": "9.46% (inactive)", "cell number change": -2.68}, {"smiles": "NS(=O)(=O)c1ccc(CNC(=S)NC2CCCCC2)cc1", "lipid storage change, negative = inhibition": "-3.85% (inactive)", "cell number change": -8.89}, {"smiles": "COCCC(=O)NC12CC3CC(CC(C3)C1)C2", "lipid storage change, negative = inhibition": "-13.5% (inactive)", "cell number change": -7.91}, {"smiles": "CCN(CC)CCn1c(=N)n(CCOc2ccccc2)c2ccccc21", "outcome": "inactive", "cell number change": -6.28}, {"smiles": "O=C(Nc1cccc2ccccc12)N1CCN(c2ncccn2)CC1", "lipid storage change, negative = inhibition": "9.88% (inactive)", "cell number change": 15}, {"smiles": "Cc1csc(NC(=O)c2ccc3ccccc3n2)n1", "outcome": "inactive", "cell number change": 7.3}, {"smiles": "COC(=O)Cc1c(C)nc2nc(NCc3cccc([N+](=O)[O-])c3)[nH]n2c1=O", "outcome": "inactive", "cell number change": 22.4}, {"smiles": "O=C(/C=C\\c1ccc2c(c1)OCO2)CC1(O)C(=O)Nc2ccccc21", "note": "(stereo not given)", "lipid storage change, negative = inhibition": "4.36% (inactive)", "cell number change": 10.9}, {"smiles": "O=C1CSC(c2ccccc2)N1CC(O)c1ccc([N+](=O)[O-])cc1", "note": "(stereo not given)", "outcome": "inactive", "cell number change": 14}, {"smiles": "CCOC(=O)CSc1nnc(-c2ccc3ncccc3c2)n1C", "lipid storage change, negative = inhibition": "19.8% (inactive)", "cell number change": -5.02}, {"smiles": "CCOc1ccc(CCNC(=O)C2CCN(c3nn4c(=O)cc(C)nc4s3)CC2)cc1OCC", "Potency": "5.8 µM (active)", "cell number change": 3.17}, {"smiles": "CN(C)C(=O)c1nc2ccc(Cl)cn2c1CNCc1ccccc1OC(F)(F)F", "lipid storage change, negative = inhibition": "4.92% (inactive)", "cell number change": -4.39}, {"smiles": "Cn1c(N2CCN(C(=O)Nc3ccc(F)cc3)CC2)nc2ccccc21", "lipid storage change, negative = inhibition": "-3.7% (inactive)", "cell number change": 17.1}, {"smiles": "CCC(C)NC(=O)c1c(N)n(/N=C/c2ccccn2)c2nc3ccccc3nc12", "note": "(stereo not given)", "lipid storage change, negative = inhibition": "16.9% (inactive)", "cell number change": 8.8}, {"smiles": "O=C(O)c1cccnc1NC1CCCC1", "Potency": "20.6 µM (active)", "cell number change": -16}, {"smiles": "CSc1nnc(-c2ccccc2)n1N", "lipid storage change, negative = inhibition": "3.24% (inactive)", "cell number change": 9.66}, {"smiles": "COc1cccc(NS(=O)(=O)c2ccc(-n3cccn3)cc2)c1", "Potency": "0.0517 µM (active)", "cell number change": -7.08}, {"smiles": "CC(=O)c1cccc(NC(=O)Nc2ccc(C(=O)N3CCCC3)cc2)c1", "lipid storage change, negative = inhibition": "-1.01% (inactive)", "cell number change": 14.3}, {"smiles": "CCOC(=O)C1CCN(c2nc(-c3ccc(C)cc3)nc3ccccc23)CC1", "lipid storage change, negative = inhibition": "10.1% (inactive)", "cell number change": -12.1}, {"smiles": "O=C(NCC1CCCC(CNC(=O)Nc2ccc(Cl)cn2)C1)Nc1ccc(Cl)cn1", "note": "(stereo not given)", "Potency": "0.082 µM (active)", "cell number change": -15.8}, {"smiles": "COc1ccc(S(=O)(=O)N(C)c2ccc(C(=O)N3CCCC3)cc2)cc1OC", "Potency": "0.326 µM (active)", "cell number change": -7.14}, {"smiles": "CSc1nc(SCC(=O)O)c2c3c(sc2n1)COC(C)(C)C3", "lipid storage change, negative = inhibition": "21.3% (inactive)", "cell number change": 9.24}, {"smiles": "COCCNc1ncnc2nc[nH]c12", "lipid storage change, negative = inhibition": "0.95% (inactive)", "cell number change": 7.15}, {"smiles": "CN(CC(=O)O)S(=O)(=O)c1ccc(F)cc1", "lipid storage change, negative = inhibition": "-2.19% (inactive)", "cell number change": 12.3}, {"smiles": "S=C1NCCOCCOCCOCCN1", "lipid storage change, negative = inhibition": "-10.2% (inactive)", "cell number change": -10.7}, {"smiles": "CCCCNCc1cc2ccccc2o1", "lipid storage change, negative = inhibition": "-15.4% (inactive)", "cell number change": -14.5}, {"smiles": "O=[N+]([O-])c1ccc(N2CCCC2)nc1N1CCCC1", "lipid storage change, negative = inhibition": "-1.16% (inactive)", "cell number change": 16.9}, {"smiles": "CN1CCN(C(=O)C2=C[C@@H](c3csc4ccccc34)C[C@@H](OCc3ccc(CO)cc3)O2)CC1", "lipid storage change, negative = inhibition": "6.22% (inactive)", "cell number change": 5.1}, {"smiles": "O=C(COC(=O)c1nc(Cl)c(Cl)c(Cl)c1Cl)NCc1ccccc1", "lipid storage change, negative = inhibition": "-15.2% (inactive)", "cell number change": -8.84}, {"smiles": "CCOC(=O)CC(NC(=O)c1cc2ccccc2oc1=O)c1cccc([N+](=O)[O-])c1", "note": "(stereo not given)", "lipid storage change, negative = inhibition": "11.5% (inactive)", "cell number change": 11.6}]}]}
